697 NFkB inh = inhibitors of the PMA/ionomycin-induced NF-kB reporter in 697 B cells; inhibition, % at 4 µM; 697 B-cell NF-kB luciferase reporter, 16 h; actives 0.33% (n = 330,000); in the data active means inhibition above about 35%
LMP1 NFkB inh = Epstein-Barr LMP1 NF-kappaB reporter inhibition; LMP1-induced NF-kappaB luciferase reporter cells, luminescence; inhibition, % at 12.5 µM; actives 0.69% (n = 350,000); AID 504558; in the data active means inhibition above about 41%;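 further: 0% = neutral control wells and 100% = reference inhibitor control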
Shn3 inh set2 = reduces Shn3 3'UTR luciferase signal in osteoblasts. inhibition, % at 12.5 µM. Clone20 osteoblast Shn3 3'UTR firefly luciferase, 24 h. AID 588674. actives 0.52% (n = 360,000);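 active means mean inhibition of at least 75% with every replicate also reaching 75%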;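 further: 0% = median of neutral control wells and 100% = pilot-screen positive control compound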
TRPM1 prom inh = reduces MITF-dependent TRPM1 promoter luciferase signal; SK-MEL-5 TRPM1 promoter luciferase, 24 h; inhibition, % at 12.5 µM; actives 0.83% (n = 330,000); AID 488899;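 active means mean inhibition across replicates of 60% or more, whatever share of single replicates reaches that level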
Gli-Sufu antag = Gli-Sufu pathway antagonism | Sufu-KO-LIGHT fibroblasts, Gli luciferase reporter luminescence | actives 0.74% (n = 340,000) | inhibition, % at 5 µM;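 active means inhibition above about 55%, limit read from the data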;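 further: 0% = DMSO-treated cells and 100% = wells with medium but no cells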
Jurkat NFkB inh = lowers PMA/ionomycin-induced NF-kB signal in Jurkat cells | actives 0.53% (n = 330,000) | PMA/ionomycin-induced NF-kB luciferase reporter, luminescence | AID 435003 | inhibition, % at 4 µM; in the data active means inhibition above about 50%
Jurkat NFkB conf = lowers PMA/ionomycin-induced NF-kB signal in Jurkat cells; shares compounds with Jurkat NFkB inh; Jurkat NF-kB luciferase, 16 h; inhibition, % at 4 µM; actives 27% (n = 2,700); AID 435020;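 active means inhibition reaching about 45% at 4 µM in either replicate, limit read from the data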;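 further: plate controls were PMA/ionomycin stimulated DMSO wells for no effect and unstimulated DMSO wells for full effect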
697 NFkB conf = lowers PMA/ionomycin-induced NF-kB signal in 697 B cells; shares compounds with 697 NFkB inh; inhibition, % at 4 µM; AID 449746; 697 B-cell NF-kB luciferase, 16 h; actives 35% (n = 2,000); in the data active means inhibition mostly above about 28%, no sharp cut-off; inactive means mostly below about 22%
Active calls of the source: *. Most compounds without a hit are left out; they make up all but 2.3% or so of the library.

How did Cc1ccc(Nc2nc(-c3ccccc3)cs2)nc1 do in these assays?
697 NFkB inh: inactive; LMP1 NFkB inh: -59; Shn3 inh set2: 14; TRPM1 prom inh: -1; Gli-Sufu antag: -100; Jurkat NFkB inh: -248; Jurkat NFkB conf: -151; 697 NFkB conf: -271

Results for CC(C)CCNC(=O)CCc1nnc(Cc2c[nH]c3ccccc23)o1 ?
697 NFkB inh: 3; LMP1 NFkB inh: -21; Shn3 inh set2: 9; TRPM1 prom inh: 15; Gli-Sufu antag: 7; Jurkat NFkB inh: -3

What do the screens show for `Cc1cc([N+](=O)[O-])ccc1-c1ccc(/C=N/NC(=O)c2ccc(Br)o2)o1`?
697 NFkB inh: 22; LMP1 NFkB inh: -1; Shn3 inh set2: 15; TRPM1 prom inh: 2; Gli-Sufu antag: 9; Jurkat NFkB inh: -5

Results for Cc1nc(Nc2ccccc2)sc1-c1ccccc1 ?
697 NFkB inh: -303; LMP1 NFkB inh: -32; Shn3 inh set2: -53; TRPM1 prom inh: -56; Gli-Sufu antag: -126; Jurkat NFkB inh: -164; Jurkat NFkB conf: -82; 697 NFkB conf: -151

How did Cc1cccc(NC(=O)/C=C/c2cccs2)n1 do in these assays?
697 NFkB inh: -159; LMP1 NFkB inh: -8; Shn3 inh set2: -43; TRPM1 prom inh: -96; Gli-Sufu antag: -104; Jurkat NFkB inh: -167; Jurkat NFkB conf: -67

How did COc1ccc(S(=O)(=O)NCC2CCCO2)c(Cl)c1Cl (stereo not drawn) do in these assays?
697 NFkB inh: 13; LMP1 NFkB inh: 3; Shn3 inh set2: -7; TRPM1 prom inh: 1; Gli-Sufu antag: 24; Jurkat NFkB inh: 10

How did COc1ccc(N=Cc2sc(O)c3ccccc23)cc1 do in these assays?
697 NFkB inh: -299; LMP1 NFkB inh: -140; Shn3 inh set2: -54; TRPM1 prom inh: -32; Gli-Sufu antag: -142; Jurkat NFkB inh: -175; Jurkat NFkB conf: 17; 697 NFkB conf: -71

How did O=C(Nc1nc2cc3c(cc2s1)OCCO3)C1CCCCC1 do in these assays?
697 NFkB inh: -348; LMP1 NFkB inh: -14; Shn3 inh set2: 12; TRPM1 prom inh: -86; Gli-Sufu antag: -143; Jurkat NFkB inh: -233; Jurkat NFkB conf: -111; 697 NFkB conf: -371

What do the screens show for `c1ccc(-c2noc(-c3ccc4c(c3)OCO4)n2)cc1`?
697 NFkB inh: -342; LMP1 NFkB inh: -8; Shn3 inh set2: 13; TRPM1 prom inh: -3; Gli-Sufu antag: -74; Jurkat NFkB inh: -182; Jurkat NFkB conf: -112; 697 NFkB conf: -275

Results for C/C(=N\Nc1nc(C(C)(C)C)cs1)c1ccccc1 ?
697 NFkB inh: -225; LMP1 NFkB inh: -59; Shn3 inh set2: -77; TRPM1 prom inh: -62; Gli-Sufu antag: -75; Jurkat NFkB inh: -161; Jurkat NFkB conf: -127

How did COc1ccc(-c2nc(-c3ccc(Br)cc3)no2)c(OC)c1 do in these assays?
697 NFkB inh: -139; LMP1 NFkB inh: -50; Shn3 inh set2: -66; TRPM1 prom inh: -91; Gli-Sufu antag: -55; Jurkat NFkB inh: -190; Jurkat NFkB conf: -79

Results for CC1CCc2c(sc(NC(=O)CSc3ncn[nH]3)c2C#N)C1 (stereo not drawn) ?
697 NFkB inh: 58*; LMP1 NFkB inh: 28; Shn3 inh set2: 50; TRPM1 prom inh: 62*; Gli-Sufu antag: 33; Jurkat NFkB inh: 61*; Jurkat NFkB conf: 61*; 697 NFkB conf: 52*

How did CC(C)Cc1nnc(NC(=O)c2ccc3c(c2)OCCO3)s1 do in these assays?
697 NFkB inh: -268; LMP1 NFkB inh: -17; Shn3 inh set2: 25; TRPM1 prom inh: -78; Gli-Sufu antag: -88; Jurkat NFkB inh: -128; 697 NFkB conf: -193

What do the screens show for `CCOc1ccc(C(=O)COC(=O)Cc2n[nH]c(=O)c3ccccc23)cc1`?
697 NFkB inh: -7; LMP1 NFkB inh: -7; Shn3 inh set2: 15; TRPM1 prom inh: 18; Gli-Sufu antag: -6; Jurkat NFkB inh: 55*; Jurkat NFkB conf: 8

How did COc1ccccc1N1CCN(c2cc(N3CCCC3)nc(C)n2)CC1 do in these assays?
697 NFkB inh: -38; LMP1 NFkB inh: 1; Shn3 inh set2: 5; TRPM1 prom inh: -7; Gli-Sufu antag: 24; Jurkat NFkB inh: 16

How did Cc1ccc(-c2nc3nc4ccccc4nc3n2Cc2ccco2)cc1 do in these assays?
697 NFkB inh: -257; LMP1 NFkB inh: -9; Shn3 inh set2: 10; TRPM1 prom inh: -35; Gli-Sufu antag: -9; Jurkat NFkB inh: -48; 697 NFkB conf: -250
